Experimental data as given in PubChem BioAssay AID624389 (National Center for Advancing Translational Sciences (NCATS), 2012).
Calls of active or inactive are those of the source. Calls follow the shape of the dose curve; as a rule, active = well fitted curve in the direction sought with a large enough effect; inactive = no such curve, though single readings can be large or run the other way.

target: Pyruvate kinase PKM (Homo sapiens) (UniProt P14618); assay: qHTS for Activators of Human Muscle Isoform 2 Pyruvate Kinase: Extended Characterization Using A Lactate Dehydrogenase (LDH) Assay Probe 2; settings: purified hPK-M2, LDH-coupled NADH fluorescence kinetic
Sequence (P14618 whole entry, looked up, canonical isoform): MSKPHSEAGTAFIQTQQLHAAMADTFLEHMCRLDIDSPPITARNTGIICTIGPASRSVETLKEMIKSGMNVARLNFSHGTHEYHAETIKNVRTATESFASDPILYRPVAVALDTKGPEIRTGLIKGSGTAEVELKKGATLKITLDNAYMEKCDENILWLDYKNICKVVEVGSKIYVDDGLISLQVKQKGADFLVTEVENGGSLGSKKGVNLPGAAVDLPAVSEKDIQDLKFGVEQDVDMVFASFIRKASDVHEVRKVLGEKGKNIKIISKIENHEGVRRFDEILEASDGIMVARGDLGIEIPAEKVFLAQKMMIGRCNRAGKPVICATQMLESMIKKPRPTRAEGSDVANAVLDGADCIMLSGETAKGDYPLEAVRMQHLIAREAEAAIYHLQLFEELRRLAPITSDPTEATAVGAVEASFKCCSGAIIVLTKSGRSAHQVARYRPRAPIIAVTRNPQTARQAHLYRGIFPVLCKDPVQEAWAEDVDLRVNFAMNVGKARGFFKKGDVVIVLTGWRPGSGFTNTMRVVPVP
Description: Human pyruvate kinase muscle 2 (hPK-M2)enzyme was supplied as a highly purified (>95% pure) preparation from Harvard Medical School and a secondary assay was used to evaluate compounds. This assay couples the formation of pyruvate from hPK-M2 using lactate dehydrogenase (LDH) and NADH. The depletion of NADH is followed in a fluorescent-based kinetic assay that follows the formation of pyruvate to lactate, as catalyzed LDH (described by Hannaert et al., 2002)1 Pyruvate kinase substrates, PEP and ADP, were present in the assay at 0.1 mM and 4 mM respectively. In this kinetic assay initial rates were determined by following the fluorescence of NADH depletion. NIH Chemical Genomics Center [NCGC] NIH Molecular Libraries Probe Centers Network [MLPCN] MLPCN Grant: MH085679 Assay Submitter (PI): Matthew G. Vander Heiden, Harvard Medical School
Three uL of substrate mix (final concentration, 50 mM Tris-Cl pH 8.0, 200 mM KCl, 15 mM MgCl2, 0.1 mM PEP, 4.0 mM ADP, and 0.2 mM NADH) was dispensed into black-solid 1536 well plates. 23 nL of compounds were delivered by a pin tool and 1 uL of enzyme mix (final concentrations, 10 nM hPK-M2 and 1 uM of LDH) was added. Plates were immediately placed in ViewLux (Perkin Elmer) and NADH fluorescence was determined at 30 second exposure intervals for between 3 and 6 minutes. Data were normalized to the uninhibited and EC100 activation using known activators such as fructose-bis-phosphate.

Potency, active:
O=S(=O)(c1ccc2c(c1)OCCO2)N1CCN(S(=O)(=O)c2c(F)cccc2F)CC1 178 nM
Cc1ccc(NS(=O)(=O)c2ccc3c(c2)CCC(=O)N3)cc1C 146 nM
COc1cccc(Cn2ncc3c4sc(S(C)=O)cc4n(C)c3c2=O)c1 (stereo not drawn) 410 nM
